Bioassay records from PubChem BioAssay.
Compounds with a hit are over-represented: about 27% of the library has one in this group of screens.
CYP2C19 act = cytochrome P450 2C19 (human) activation | P33261 | recombinant CYP2C19, luciferin-H EGE luminescence; hits give high values; 0 = fully inhibited enzyme, 1 = untreated enzyme | activation factor at 5 µM | 96,000 tested, under 10 active | AID 1025;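 active = activation factor of at least 2 at 5 µM in the primary screen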;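 note: 0 = wells with 2.5 mM tranylcypromine and 1 = vehicle-only wells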
CYP2C19 inh = blocks human cytochrome P450 2C19 | inhibition, % at 5 µM | CYP2C19 Supersomes, luciferin-H EGE luminescence, 30 min | AID 778 | 96,000 tested, 21% active | P33261;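 active = CYP2C19 inhibition above a set limit at 5 µM in the primary screen, cut at about 50% in these data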;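 note: plate controls were negative control wells for no effect and 2.5 mM tranylcypromine positive control for full effect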
CYP2C9 inhib = human CYP2C9 inhibition. CYP2C9 Supersomes, luciferin-H conversion, luminescence. inhibition, % at 5 µM. 96,000 tested, 20% active. AID 777;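 active = blocking of liver enzyme CYP2C9 beyond about 50% at 5 µM, limit read from the data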
Target sequence (P11712 whole entry, looked up): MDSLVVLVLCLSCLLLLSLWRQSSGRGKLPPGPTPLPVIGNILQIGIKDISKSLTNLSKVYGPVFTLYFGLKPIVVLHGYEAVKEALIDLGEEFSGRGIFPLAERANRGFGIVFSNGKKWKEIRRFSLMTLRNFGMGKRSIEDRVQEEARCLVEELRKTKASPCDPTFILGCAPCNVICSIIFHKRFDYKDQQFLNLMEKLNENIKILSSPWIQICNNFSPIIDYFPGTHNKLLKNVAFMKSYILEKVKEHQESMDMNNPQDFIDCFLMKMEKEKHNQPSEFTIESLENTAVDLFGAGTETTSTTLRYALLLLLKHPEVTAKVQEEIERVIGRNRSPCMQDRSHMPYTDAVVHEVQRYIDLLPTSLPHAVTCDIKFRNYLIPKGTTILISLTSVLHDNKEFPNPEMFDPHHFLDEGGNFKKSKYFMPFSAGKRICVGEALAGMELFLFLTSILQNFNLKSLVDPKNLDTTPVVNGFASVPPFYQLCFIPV
CYP2C9 activ = CYP2C9 (human) activation; 96,000 tested, 1.4% active; activation factor at 5 µM; recombinant CYP2C9, luciferin-H conversion, luminescence; hits give high values; factor 1 = untreated enzyme, 0 = blocked; AID 1024; P11712;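 active = activation factor of 2 or more for CYP2C9 at a 5 µM dose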;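 note: 0 = sulfaphenazole-blocked wells and 1 = vehicle-only wells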
Cav32 inh = inhibitors of human Cav3.2 T-type calcium channel; O95180; Cav3.2-expressing cells, Fluo-4 calcium fluorescence FDSS; hits give low values; B-score at 10 µM; 100,000 tested, 4% active;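 active = single-dose well whose peak fluorescence ratio is a statistical outlier from its plate by either plate-standardised score or position-corrected B-score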
Starred values were filed as active, the others as inactive; · = no result given.

SMILES	CYP2C19 act	CYP2C19 inh	CYP2C9 inhib	CYP2C9 activ	Cav32 inh
COc1ccc(NC(=O)CCN2C(=O)c3ccccc3S2(=O)=O)cc1	1	4	17	0.8	0.088
Nc1c(C(=O)c2ccccc2)oc2ccc(Br)cc12	0.3	70*	49	0.5	-0.8
O=C(CSc1nc2ccccc2c(=O)n1Cc1ccc(C(=O)NC2CC2)cc1)NCc1ccco1	0.7	35	53*	0.5	-0.047
COc1cccc(C2C(C(=O)c3cccs3)=C(O)C(=O)N2CCCn2ccnc2)c1OC (stereo not drawn)	0.2	77*	89*	0.1	·
CC1CCCC(NC(=O)CSc2nnnn2C)C1C (stereo not drawn)	0.7	26	-12	1.1	-4.7*
COC(=O)C1=C(C)N=C2SCCC(=O)N2C1c1ccc(C(=O)OC)cc1 (stereo not drawn)	0.1	88*	55*	0.5	-0.93
CCOc1ccc(-c2nnc(-c3snc(-c4ccc(F)cc4)c3N=CN(C)C)o2)cc1	1.1	-6	-8	1.1	-0.6
CC1Cc2ccccc2N1C(=O)CCNS(=O)(=O)c1cccc2nsnc12 (stereo not drawn)	0.1	88*	-65	1.7	·
Cc1ccccc1C(=O)NC(C)c1ccc2c(c1)CCCC2 (stereo not drawn)	0.8	18	-123	2.2*	-3.1
COC(=O)c1cc(C#N)c(NCc2ccc(Cl)cc2Cl)nc1C	0.9	9	12	0.9	-0.53
COCCn1c(C)cc(C(=O)COC(=O)c2n[nH]c3ccccc23)c1C	0.7	34	-66	1.7	-2.3
OC(COc1c(Cl)cc(Cl)cc1Cl)CN1CCCCC1 (stereo not drawn)	0.5	47	9	0.9	-2.9*
CCCCNC(=O)CN1CCC2(O)CCCCC2C1c1ccccc1OC (stereo not drawn)	0.6	42	41	0.6	0.35
O=C(c1ccco1)N1CCN(C/C=C/c2ccccc2)CC1	0.9	13	3	1	-0.47
O=C(CSc1ncc(-c2ccccc2)n1-c1ccccc1)NCc1ccco1	0.5	50*	74*	0.3	-2.6
COCCNC(=O)C1CC(=O)N(C2CCCC2)C1 (stereo not drawn)	1.2	-16	0	1	·
Cc1ccnc(NS(=O)(=O)c2ccc(NC(=O)C3CCCO3)cc2)n1 (stereo not drawn)	1	0	1	1	1.1
COC(=O)c1cc(=O)n(Cc2ccc3c(c2)OCO3)c(=Nc2ccccc2)s1	0.8	17	68*	0.3	-2.2
CCn1c(-c2ccccc2Cl)nn(CC(=O)Nc2cc(Cl)ccc2Cl)c1=S	0.1	89*	41	0.6	-4.8*
Cc1cc(C)c2c3c(sc2n1)C(c1cccc(F)c1)C(C#N)=C(N)O3 (stereo not drawn)	0.8	23	45	0.6	-0.12
CCCN(CCC)C(=O)Cc1coc2ccc3ccccc3c12	0.4	64*	-93	1.9	-6.3*
Cc1ccc(S(=O)(=O)Nc2nc3ccccc3nc2N2CCN(c3ccccc3F)CC2)cc1	0.7	30	100*	0	-3.6*
COc1ccc(N(CC(=O)Nc2cc(C)on2)S(=O)(=O)c2cc(C)ccc2C)cc1	0	98*	95*	0	-2.2
COc1ccc(S(=O)(=O)Cc2ccc(C(=O)N3CCN(c4ccc(Cl)cc4)CC3)o2)cc1	0.6	42	82*	0.2	-1.2
CC1CN(c2ccccc2)C(=O)CS1 (stereo not drawn)	1.1	-11	3	1	0.61
SMILES	CYP2C19 act	CYP2C19 inh	CYP2C9 inhib	CYP2C9 activ	Cav32 inh
c1ccc(CN2CCN(C(c3ccccc3)c3nnnn3Cc3ccccc3)CC2)cc1 (stereo not drawn)	·	·	·	·	-0.29
O=C(CCCOc1ccc(Cl)cc1Cl)N1CCCc2ccccc21	0.7	32	36	0.6	-1.6
O=C(NCc1ccccc1)N[C@@H](Cc1ccccc1)C(=O)O	0.8	17	-4	1	-0.071
OC(COc1ccc(Cl)cc1)CN1CCCCC1 (stereo not drawn)	1.1	-7	-23	1.2	0.049
Cc1ccc(S(=O)(=O)N2CCC(=O)N(CCOCc3ccccc3)CC2)cc1	·	·	·	·	0.4
CCCCNS(=O)(=O)c1cccc(S(=O)(=O)N2CCCC2)c1	0.7	32	38	0.6	·
COc1cccc(C(=O)N2CCN(CCCc3ccccc3)CC2)c1OC	0.9	8	10	0.9	0.56
COCCN1C(=O)c2ccc(C(=O)NCc3cccnc3)cc2C1=O	1	-4	-2	1	-0.019
CCCSc1nnc(C(C)C)n1N	1.1	-15	-11	1.1	-0.66
